{
  "source": "PubChem BioAssay (NCATS)",
  "key": {"[1]": {"assay": "Viability qHTS for spleen associated tyrosine kinase inhibitor (SYKi) naive MV4-11 cells (AID 1963823); note: nearly all actives have a fitted effect of over 40% in size", "procedure,_shortened": "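qHTS, SYK inhibitor-naive MV4-11; 500 cells/well; 72 hr compound exposure, 37 C; CellTiter-Glo added, 10 min RT; luminescence read.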"}, "[2]": {"assay": "Viability qHTS for spleen associated tyrosine kinase inhibitor (SYKi) drug resistant MV4-11 cells (AID 1963824); note: nearly all actives have a fitted effect of over 35% in size", "procedure,_shortened": "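SYK inhibitor-resistant MV4-11 AML cells, 500 per well, added to predispensed compounds and incubated 72 hr at 37 C, 5% CO2. Viability measured by CellTiter-Glo luminescence after 10 min at room temperature.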"}},
  "note": "Records with an inconclusive call do not appear. Entries that show only a call come without a potency. A number with no mark means an inactive call. The source made the active and inactive calls. Calls come from the whole dose curve; as a rule, active = well fitted cell-killing curve with a large enough effect; inconclusive = small, poorly fitted or top-dose-only effect, or effect the other way; inactive = no such curve, though single readings can be large or run the other way. Potency is the fitted concentration of half-maximal effect.",
  "data": [
    {"compound": "CCCC(=O)C1CCN(c2ncnc3c2CN(C(=O)c2ccc(-c4ccccc4)cc2)CC3)CC1", "values": [
      {"measurement": "Potency", "setting": "[1]", "result": "16.4 µM (active)"},
      {"measurement": "Potency", "setting": "[2]", "result": "20.6 µM (active)"}
    ]},
    {"compound": "C/C1=C\\CC[C@H](C)CCO[C@@H]2O[C@H](CO[C@@H]3OC[C@](O)(COC1=O)[C@H]3O)[C@@H](O)[C@H](O)[C@H]2O", "values": [
      {"measurement": "Potency", "setting": "[1]", "result": "inactive"},
      {"measurement": "Potency", "setting": "[2]", "result": "inactive"}
    ]},
    {"compound": "C=C(C(=O)O)[C@@H]1CC[C@@]2(C)CC[C@@H](O)C(=C)C2C1", "note": "(some centres not stated)", "values": [
      {"measurement": "Potency", "setting": "[1]", "result": "inactive"},
      {"measurement": "Potency", "setting": "[2]", "result": "inactive"}
    ]},
    {"compound": "Cc1ccc(NC(=O)c2ccc(CN3CC[C@H](N(C)C)C3)c(C(F)(F)F)c2)cc1Nc1nccc(-c2cncnc2)n1", "values": [
      {"measurement": "Potency", "setting": "[1]", "result": "6.32 µM (active)"},
      {"measurement": "Potency", "setting": "[2]", "result": "7.23 µM (active)"}
    ]},
    {"compound": "C=C1C(OC(C)=O)C(=O)C2C(C)(C)C(O)CCC2(C)C1CC(OC(C)=O)/C(C)=C/COC(C)=O", "note": "(configuration not stated)", "values": [
      {"measurement": "Potency", "setting": "[1]", "result": "inactive"},
      {"measurement": "Potency", "setting": "[2]", "result": "inactive"}
    ]},
    {"compound": "CCCC(=O)Nc1cccc(NC(=O)c2ccccc2Br)c1", "values": [
      {"measurement": "Potency", "setting": "[1]", "result": "inactive"},
      {"measurement": "Potency", "setting": "[2]", "result": "inactive"}
    ]},
    {"compound": "COc1ccc(/C=C/C(=O)O[C@@H]2[C@@H](O)[C@@H](O)[C@H](O[C@@H]3C=C(CO)[C@H]4[C@H](O[C@@H]5O[C@H](CO)[C@@H](O)[C@H](O)[C@H]5O)OC=C[C@H]43)O[C@H]2C)cc1O", "values": [
      {"measurement": "Potency", "setting": "[1]", "result": "inactive"},
      {"measurement": "Potency", "setting": "[2]", "result": "inactive"}
    ]},
    {"compound": "CC1OC(O[C@H]2CC[C@@]3(C)C(CC[C@]4(C)C3CC=C3C5CC(C)(C)CC[C@]5(C(=O)OC5OC(CO)C(OC6OCC(OC7OCC(O)C(O)C7O)C(O)C6O)C(O)C5O)CC[C@]34C)C2(C)C)C(O)C(O)C1OC1OC(CO)C(O)C(OC2OC(CO)C(O)C(O)C2O)C1O", "note": "(some centres not stated)", "values": [
      {"measurement": "viability (% of control)", "setting": "[1]", "result": "54.2% [at 9.25 µM]"},
      {"measurement": "viability, % of control", "setting": "[2]", "result": "62.2% [at 9.25 µM]"}
    ]},
    {"compound": "CC1=CC(=O)OC(C)(CC(C)(O)C(=O)O)C1", "note": "(configuration not stated)", "values": [
      {"measurement": "Potency", "setting": "[1]", "result": "inactive"},
      {"measurement": "Potency", "setting": "[2]", "result": "inactive"}
    ]},
    {"compound": "CC(/C=C/C1=CC2=CC(=O)C(C)(O)C(O)C2=CO1)=C\\C(C)CCO", "note": "(configuration not stated)", "values": [
      {"measurement": "Potency", "setting": "[1]", "result": "inactive"},
      {"measurement": "Potency", "setting": "[2]", "result": "inactive"}
    ]},
    {"compound": "COC(=O)N[C@H](C(=O)N1CCC[C@H]1c1ncc(-c2ccc(-c3ccc(-c4cnc([C@@H]5CCCN5C(=O)[C@@H](NC(=O)OC)C(C)C)[nH]4)cc3)cc2)[nH]1)C(C)C", "values": [
      {"measurement": "Potency", "setting": "[1]", "result": "18.6 µM (active)"},
      {"measurement": "Potency", "setting": "[2]", "result": "16.6 µM (active)"}
    ]},
    {"compound": "CCOc1ccc(Cc2nc(-c3c(C)nc4ccccn34)cs2)cc1", "values": [
      {"measurement": "Potency", "setting": "[1]", "result": "0.0366 µM (active)"},
      {"measurement": "Potency", "setting": "[2]", "result": "0.0184 µM (active)"}
    ]},
    {"compound": "COc1ccc([C@H]2OC[C@H]3O[C@@H](O[C@H]4[C@@H]2NC[C@@H]4O)[C@H](O)[C@H]3O)cc1", "values": [
      {"measurement": "Potency", "setting": "[1]", "result": "0.64 µM (active)"},
      {"measurement": "Potency", "setting": "[2]", "result": "0.404 µM (active)"}
    ]},
    {"compound": "C=C1C(=O)OC2/C=C(\\C)CC/C=C(\\C)CC(OC(C)=O)C12", "note": "(configuration not stated)", "values": [
      {"measurement": "Potency", "setting": "[1]", "result": "2.59 µM (active)"},
      {"measurement": "Potency", "setting": "[2]", "result": "2.59 µM (active)"}
    ]},
    {"compound": "C[C@@]12CC3(S(=O)(=O)O)OC(O1)[C@]1(COC(=O)c4ccccc4)[C@H]3C[C@]21O[C@@H]1O[C@H](CO)[C@@H](O)[C@H](O)[C@H]1O", "values": [
      {"measurement": "Potency", "setting": "[1]", "result": "inactive"},
      {"measurement": "Potency", "setting": "[2]", "result": "inactive"}
    ]},
    {"compound": "C[C@@H]1[C@H]2[C@H](O[C@@H]3O[C@H](CO)[C@@H](O)[C@H](O)[C@H]3O)OC=C(C(=O)O)[C@H]2C[C@@H]1OC(=O)/C=C/c1ccc(O)cc1", "values": [
      {"measurement": "Potency", "setting": "[1]", "result": "inactive"},
      {"measurement": "Potency", "setting": "[2]", "result": "inactive"}
    ]},
    {"compound": "COc1cc(N2CCOCC2)ccc1Nc1ncc(Cl)c(Nc2ccccc2NS(C)(=O)=O)n1", "values": [
      {"measurement": "Potency", "setting": "[1]", "result": "0.103 µM (active)"},
      {"measurement": "Potency", "setting": "[2]", "result": "0.206 µM (active)"}
    ]},
    {"compound": "COc1cc(C2c3cc4c(c(O)c3CC(CO)C2C(=O)O)OCO4)cc(OC)c1O", "note": "(configuration not stated)", "values": [
      {"measurement": "Potency", "setting": "[1]", "result": "2.52 µM (active)"},
      {"measurement": "Potency", "setting": "[2]", "result": "2 µM (active)"}
    ]},
    {"compound": "C[C@]1(CO)CCC[C@]2(C)C3=C(CCC12)COC3", "note": "(some centres not stated)", "values": [
      {"measurement": "Potency", "setting": "[1]", "result": "inactive"},
      {"measurement": "Potency", "setting": "[2]", "result": "inactive"}
    ]},
    {"compound": "C=C1C[C@H](O)[C@@H](O)[C@@]2(C)C1[C@@H](O)[C@H]1OC(=O)C3[C@@H](C)[C@@H](O)[C@H](O)C2[C@]31C", "note": "(some centres not stated)", "values": [
      {"measurement": "Potency", "setting": "[1]", "result": "inactive"},
      {"measurement": "Potency", "setting": "[2]", "result": "inactive"}
    ]},
    {"compound": "CC1(C)C2CC(OC3OC(COC4OCC(O)(CO)C4O)C(O)C(O)C3O)C1(C)CC2O", "note": "(configuration not stated)", "values": [
      {"measurement": "Potency", "setting": "[1]", "result": "inactive"},
      {"measurement": "Potency", "setting": "[2]", "result": "inactive"}
    ]},
    {"compound": "CC1=CC2/C=C(\\C)CCC(O)C/C=C/C(=O)OC23C(=O)NC(CC(C)C)C3C1C", "note": "(configuration not stated)", "values": [
      {"measurement": "Potency", "setting": "[1]", "result": "8.93 µM (active)"},
      {"measurement": "Potency", "setting": "[2]", "result": "10 µM (active)"}
    ]},
    {"compound": "CC1(C)CC[C@]2(C(=O)O[C@@H]3O[C@H](CO)[C@@H](O)[C@H](O)[C@H]3O)CC[C@]3(C)C(=CCC4[C@@]5(C)C[C@@H](O)[C@H](O)[C@@](C)(CO)C5[C@H](O)C[C@]43C)C2[C@@H]1O", "note": "(some centres not stated)", "values": [
      {"measurement": "Potency", "setting": "[1]", "result": "inactive"},
      {"measurement": "Potency", "setting": "[2]", "result": "inactive"}
    ]},
    {"compound": "CC(C)C(N)C(=O)OCCOCn1cnc2c(=O)[nH]c(N)nc21", "note": "(configuration not stated)", "values": [
      {"measurement": "Potency", "setting": "[1]", "result": "inactive"},
      {"measurement": "Potency", "setting": "[2]", "result": "inactive"}
    ]},
    {"compound": "CC(C)(C)c1ccc(S(=O)(=O)NCc2ccc(C(=O)Nc3cccnc3)cc2)cc1", "values": [
      {"measurement": "Potency", "setting": "[1]", "result": "0.231 µM (active)"},
      {"measurement": "Potency", "setting": "[2]", "result": "0.231 µM (active)"}
    ]},
    {"compound": "O=C(/C=C/c1ccccc1)O[C@@H]1[C@@H](CO)O[C@@](CO)(O[C@H]2O[C@H](CO)[C@@H](O)[C@H](O)[C@H]2O)[C@H]1O", "values": [
      {"measurement": "Potency", "setting": "[1]", "result": "inactive"},
      {"measurement": "Potency", "setting": "[2]", "result": "inactive"}
    ]}
  ]
}
